Screening data: PubChem BioAssay, National Center for Advancing Translational Sciences (NCATS)
Cycloheximide cs – counter-screen for Shiga toxin inhibitors: cycloheximide protein synthesis inhibition. cell reporter, cycloheximide protein synthesis inhibition counterscreen. max response, %. hit rate 12% among 300,000; in the data active means max response mostly above about 13%, no sharp cut-off; inactive means mostly below about 14%; further: read at 38.3 µM for the half of the compounds with a filed dose
LmPK inhibitor – inhibitors of Leishmania mexicana pyruvate kinase | Potency, µM (titrated, usually from 57.5 µM), hits mostly inhibitors | hit rate 0.37% among 290,000 | AID 1721 | purified LmPK, Kinase-Glo ATP luminescence, 1 h
Target sequence (Q27686 whole entry, looked up): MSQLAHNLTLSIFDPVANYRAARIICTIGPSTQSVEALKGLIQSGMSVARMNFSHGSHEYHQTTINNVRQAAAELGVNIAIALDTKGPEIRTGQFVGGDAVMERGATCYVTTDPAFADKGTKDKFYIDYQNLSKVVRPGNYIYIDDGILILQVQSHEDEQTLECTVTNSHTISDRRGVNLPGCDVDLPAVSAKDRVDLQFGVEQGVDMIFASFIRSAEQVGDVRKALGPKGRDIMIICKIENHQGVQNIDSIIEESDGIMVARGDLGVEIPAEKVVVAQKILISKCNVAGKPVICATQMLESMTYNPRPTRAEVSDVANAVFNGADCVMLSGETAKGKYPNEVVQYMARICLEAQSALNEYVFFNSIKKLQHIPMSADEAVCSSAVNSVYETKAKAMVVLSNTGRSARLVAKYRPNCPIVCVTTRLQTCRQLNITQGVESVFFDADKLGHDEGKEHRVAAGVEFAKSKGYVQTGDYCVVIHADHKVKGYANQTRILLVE
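Purified LmPK (0.1 nM) converted ADP (0.1 mM) to ATP with PEP (0.5 mM) in imidazole buffer pH 7.2 with KCl and MgCl2, 1 h at room temperature. ATP was read by Kinase-Glo luminescence; data normalized to uninhibited and no-enzyme controls.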
Shiga toxin inh – blocks Shiga toxin action in Vero cells | Vero cells, Shiga toxin protein synthesis inhibition reporter | inhibition, % at 38.7 µM | hit rate 9.2% among 290,000 | AID 2315; in the data active means inhibition mostly above about 28%, no sharp cut-off; inactive means mostly below about 43%
Pf growth 48h – inhibits P. falciparum growth in the first generation, 48 h; Potency, µM (titrated, usually from 28.7 µM), actives largely listed as inhibitors; P. falciparum luciferase growth in erythrocytes, 48 h; hit rate 5.9% among 310,000; AID 504832
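Luminescence readout; reporter = integrated firefly luciferase in P. falciparum. RBC culture at 2% hematocrit, 0.1% parasitemia final, 37 C/5% CO2; decreased signal taken as growth inhibition.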
Pf growth 96h – inhibits malaria parasite growth, 96 h | P. falciparum luciferase reporter growth, 96 h | Potency, µM (top dose mostly 28.7 µM), most hits filed as inhibitors | hit rate 6.9% among 320,000 | AID 504834
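Erythrocytes infected with luciferase-expressing P. falciparum were dispensed at 2% hematocrit and 0.05% parasitemia (final), then incubated with compounds 96 hours at 37 C in 5% CO2. Luminescence after detection reagent addition reported growth.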
Hits are given with their value; n = inactive; u = inconclusive; x = not tested or not shown; ! = a repeat was not active; [ ] = dose if it differs, or a comment. An excerpt weighted towards active compounds, which were near 22% of everything screened. Unless noted, the call rests on the fitted dose curve; in most records, active means well fitted inhibition curve with a large enough effect; inconclusive means small, poorly fitted or top-dose-only effect, or another doubt; inactive means no such curve, though single readings can be large or run the other way.

SMILES | Cycloheximide cs | LmPK inhibitor | Shiga toxin inh | Pf growth 48h | Pf growth 96h
NNc1nc(-c2ccccc2Cl)nc2ccccc12 | n | n | x | n | n
O=C(C1CC(c2ccc(F)cc2)=NO1)N1CCCCC1 (centres undefined) | 26 | n | 61 | n | u
Cc1ccc(NC(=O)c2ccccc2-c2ccccc2C(=O)O)cc1 | n | n | n | n | n
O=C(COc1ccccc1)Nc1cccc(-c2cn3cccnc3n2)c1 | n | n | n | 9.3µM | 6.6µM
CC(C)NCc1cccc([N+](=O)[O-])c1 | n | n | n | n | n
O=[N+]([O-])c1cccc2ccc(/C=C/c3cccc(Br)c3)nc12 | 42 | n | 70 | n | n
COc1ccc(C(=O)N/N=C(\C)CC(=O)Nc2ccc3ccccc3c2)c(OC)c1 | 13 | n | n | u | u
CCN(C(=O)/C=C/c1ccc(OC)cc1)C1CCS(=O)(=O)C1 (centres undefined) | x | x | x | n | u
Cc1ccccc1C(=O)Nc1ccccc1N1CCN(C(=O)c2ccccc2)CC1 | n | n | n | 12µM | n
O=C(NCCOc1ccccc1Cl)C(=O)NCCOc1ccccc1Cl | n | n | n | n[5.75 µM] | 2.9µM
O=C(CC1S/C(=N/N=C/c2ccco2)NC1=O)Nc1cccc(Cl)c1Cl (centres undefined) | n | n | n | n | n
O=C(Nc1cnn(Cc2c(Cl)cccc2Cl)c1)c1ccc([N+](=O)[O-])cc1 | 53 | n | 87 | u | 13µM
CN(CC(=O)NCc1ccc2c(c1)OCO2)S(=O)(=O)c1ccc(F)cc1 | n | n | n | n | n
COc1ccc(C)cc1Nc1n[n+](-c2ccccc2)c(-c2c(Cl)cccc2Cl)s1 | n | n | n | 10µM | 7.4µM
Cc1nnc(N/N=C/c2ccc([N+](=O)[O-])cc2)n1N | n | n | n | n | n
CC1(C)Oc2ccc3ccc(=O)oc3c2-c2cnoc21 | n | n | n | n | u
CCOC(=O)c1cnn(-c2ncnc3c2oc2ccccc23)c1N | 16 | n | n | n | n
CC(=O)N1CCN(c2ccccc2NC(=O)Cc2ccc(Cl)cc2)CC1 | n | n | n | u | u
COc1ccc(OC)c(NC(=O)CSc2nnc(Cc3cccn3C)n2CCc2ccccc2)c1 | n | n | n | 5.22µM | 11.7µM
COc1ccccc1C(=O)NC(=O)Nc1c(C)cc(C)cc1C | n | n | n | n | n
Nc1nc(NCCCN2CCOCC2)nc(Nc2cccc(F)c2)c1[N+](=O)[O-] | n | n | n | n | u
COCCN(C(=O)COC(=O)/C=C/c1nc2ccccc2s1)c1c(N)n(Cc2ccccc2)c(=O)[nH]c1=O | x | x | x | n | n
CCOCCCNS(=O)(=O)c1cc(Br)cc2c1N(C(=O)C1CC1)CC2 | n | n | n | u | n
CCCCNC(=O)Nc1nnc(-c2ccccc2)o1 | 28.7 | n | n | x | u
CC(C)c1ccc(NC(=S)NNC(=O)c2cccs2)cc1 | 42.2 | n | 71.5 | n | n[1.15 µM]
SMILES | Cycloheximide cs | LmPK inhibitor | Shiga toxin inh | Pf growth 48h | Pf growth 96h
COc1cc(C(=O)N/N=C/c2sc(N3CCOCC3)nc2-c2ccccc2)cc(OC)c1OC | n | n | n | n | n
COc1ccccc1-c1ccc(SCc2ccccc2)nn1 | 37.9 | n | 76.5 | n | u
O=C(O)c1cc(NC(=O)c2ccc([N+](=O)[O-])cc2)cc(NC(=O)c2ccc([N+](=O)[O-])cc2)c1 | n | n | n | x | n
Cc1nc2ccc(NC(=O)c3cc(S(=O)(=O)N(C)c4ccccc4)ccc3Cl)cc2s1 | n | n | n | 1.3µM | 0.37µM
CCOC(=O)c1cn(CC)c2c(ccc3ccccc32)c1=O | 35 | n | 42 | n | n
c1ccc(C2=Nc3ccccc3OC2)cc1 | 21 | u | n | x | u
CCOC(=O)Cc1csc(NS(C)(=O)=O)n1 | n | n | n | x | n
COc1ccccc1OCCNC(=O)C1CC(=O)N(c2ccc3c(c2)OCCO3)C1 (centres undefined) | x | x | x | n | n
O=C(Nc1ccn(Cc2c(F)c(F)cc(F)c2F)n1)c1ccc(COc2ccccc2Cl)cc1 | n | n | n | u | 0.23µM
Cc1ccc(C2C(C(=O)c3sc(C)nc3C)=C(O)C(=O)N2CCN(C)C)o1 (centres undefined) | n | n | n | n | 5.9µM
CCOc1ccccc1NC(=O)COn1nnc2ccccc21 | 16.8 | n | n | n | x
Cc1cc(=O)oc(C)c1C(=O)NCc1ccco1 | n | n | n | n | n
Nc1c(C(=O)NCCN2CCOCC2)c2nc3ccccc3nc2n1CCc1ccccc1 | n | n | n | 9.3µM | n
O=C(CCN(NC(=O)c1ccccc1)C1=NS(=O)(=O)c2ccccc21)NC1CCCCC1 | n | n | n | n | u
COc1ccc(CN(C)C(=O)c2cccc(Oc3ccccc3)c2)c(OC)c1OC | n | n | n | n | n
CCCCNC(=O)COCc1cc(-c2ccc3c(c2)OCO3)on1 | n | n | 47 | n[0.00184 µM] | u
Cn1c(-c2ccccc2)c[n+]2c1-c1ccccc1C2 | n | n | n | 0.59µM | u
N=c1c(C(=O)NCC2CCCO2)cc2c(=O)n3ccccc3nc2n1Cc1ccc(Cl)cc1 (centres undefined) | n | n | n | 10µM | u
COc1ccc(OC)c(C(=O)CSc2nnc(Cc3cccs3)n2CCc2ccccc2)c1 | n | n | n | 11.7µM | 13.1µM
CC(=O)c1ccc(S(=O)(=O)N(C)CC(=O)NCc2ccco2)cc1 | x | x | x | n | n
CCC(C)c1ccc(N(C(=O)c2ccco2)C(C(=O)NC2CCCC2)c2cccnc2)cc1 (centres undefined) | 39 | n | 94 | 1.9µM | n
Fc1ccc(-c2csc(/C=C/c3ccc4c(c3)OCO4)n2)cc1 | 20.5 | n | 38.6 | n | n
c1ccc2c(c1)OCC(C1=NCCN1)O2 (centres undefined) | n | n | n | u | 4.8µM!
O=C(O)Cc1cn(-c2ccccc2)nc1-c1ccccc1 | n | n | n | n | n
O=C(N/N=C/c1cc2cc3c(cc2nc1Cl)OCO3)c1ccncc1 | n | n | n | n | n
SMILES | Cycloheximide cs | LmPK inhibitor | Shiga toxin inh | Pf growth 48h | Pf growth 96h
O=C(NCc1cccs1)c1ccc2c(c1)OCCO2 | 37 | n | n | n | n
O=C(NCCN1CCOCC1)c1c(O)nc2ccccn2c1=O | n | n | n | n | n
C#CCOCCOCCOCCNc1nc(N2CCN(C(=O)[C@H](Cc3cc4ccccc4[nH]3)n3cc([C@@H](N)C(C)CC)nn3)CC2)nc(N2CCN(C(=O)[C@H](Cc3cc4ccccc4[nH]3)n3cc([C@@H](N)Cc4ccc(O)cc4)nn3)CC2)n1 (some centres undefined) | n | n | n | u | u
COc1cc(NC(C)CCCN)c2ncccc2c1 (centres undefined) | x | x | x | 0.415µM | 0.329µM
COc1ccccc1C(=O)NC(=O)COC(=O)Cn1[nH]c(=O)c2ccccc2c1=O | x | x | x | n | n
CNC(=O)c1cc2cc(OC)ccc2oc1=N | n | n | n | n | n
CC(=O)OC[C@H](N)C(=O)c1ccccc1 | n | x | n | x | x
Clc1ccc(-c2nnc(-c3ccco3)o2)cc1 | 42 | n | 91 | n | n
O=C(NCCCN1CCCC1)c1ccc2c(c1)N(Cc1ccc(F)cc1)C(=O)c1ccccc1S2=O (centres undefined) | n | n | n | u | n
